According to PubChem BioAssay (Tox21):
Records with an inconclusive call do not appear. Active and inactive are the calls of the source. Unless noted, calls follow the shape of the dose curve; as a rule, active = well fitted curve in the direction sought with a large enough effect in the repeat runs; inconclusive = weak or mixed curves; inactive = no such curve, though single readings can be large; an effect the other way counts as inactive or inconclusive.

Assays:
[1] = qHTS assay to identify small molecule agonists of H2AX (AID 1224845; active = well fitted activation curve with a large enough effect in the signal ratio in the repeat runs, not every such curve was filed as active; the % refers to the signal ratio)
Procedure, shortened: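 Phospho-H2AX Ser139 measured by HTRF (ex 320 nm; em 665 and 620 nm) after 24 hr antibody incubation. Compounds, 15 concentrations, 0.76% DMSO, were applied to CHO-K1 cells for 3hr at 37C before lysis.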

[2] = qHTS assay to identify small molecule agonists of the hypoxia (HIF-1) signaling pathway (AID 1224846; active = well fitted activation curve with a large enough effect in the signal ratio in the repeat runs, not every such curve was filed as active; the % refers to the signal ratio)
Procedure, shortened: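 HRE-bla ME-180 cells (beta-lactamase reporter under hypoxia response element) were plated at 2,000 cells/well in medium with 0.5% dialyzed FBS, rested 5 hrs, then given compounds in DMSO for 17 hrs at 37C, 5% CO2. Reporter induction was read with CCF4-AM FRET substrate.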

[3] = qHTS assay to identify small molecule agonists of H2AX - cell viability counter screen (AID 1224847; calls by dose curve;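 also: wild-type CHO-K1 cells; top concentration of the series differs between compounds; nearly all actives have a fitted effect of over 30% in size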)
Procedure, shortened: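 For this counter screen, overnight-attached CHO-K1 cells received test compounds (15 concentrations, 0.76% DMSO final); 3 hr later at 37C, CellTiter-Glo reagent was added and luminescence recorded after 30 min at room temperature.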

[4] = qHTS RealTime-Glo MT Cell Viability Assay in HepG2 cells - 24 hour (AID 1224867); also: nearly all actives have a fitted effect of over 50% in size
Procedure, shortened: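 Cells + NanoLuc/prosubstrate dispensed (600 cells/well) → 5 h at 37 C/5% CO2 → compounds in DMSO transferred → 40 h incubation at 37 C, luminescence read at 0, 8, 16, 24, 32, 40 h.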

[5] = qHTS RealTime-Glo MT Cell Viability Assay in HEK293 cells - 32 hour (AID 1224868); also: top concentration of the series differs between compounds; nearly all actives have a fitted effect of over 50% in size
Procedure, shortened: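 Tox21 10K qHTS, HEK293, 600 cells/well, RealTime-Glo reagent co-dispensed with cells; 5 h preincubation, compound by pintool, 37 C, luminescence at 0–40 h.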

[6] = A CellTox Green Cytotoxicity Assay to monitor cytotoxicity in HEK293 cells - 0 hour (AID 1224869); also: nearly all actives have a fitted effect of over 50% in size
Procedure, shortened: (§1)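 HEK293 cells premixed with CellTox Green dye were seeded at 600 cells/well and left 5 h at 37 C/5% CO2 before pin transfer of 23 nL compound in DMSO. Fluorescence from dye bound to dead-cell DNA was read during 40 h treatment.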

[7] = qHTS RealTime-Glo MT Cell Viability Assay in HepG2 cells - 40 hour (AID 1224870); also: nearly all actives have a fitted effect of over 50% in size
Procedure, shortened: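 Real-time viability: cells seeded at 600 per well together with NanoLuc and cell-permeant prosubstrate, compounds added after 5 h incubation. Luminescence tracked at 0, 8, 16, 24, 32 and 40 h of exposure.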

[8] = A CellTox Green Cytotoxicity Assay to monitor cytotoxicity in HEK293 cells - 40 hour (AID 1224871); also: nearly all actives have a fitted effect of over 45% in size
Procedure, shortened: as §1
% is scaled to controls: 0 for no effect and ±100 for the full control effect.

Cc1ccccc1S(N)(=O)=O
inactive: Potency [1] | outcome [2] | Potency [3] | Potency [4] | Potency [5] | Potency [6] | Potency [7] | Potency [8]

CC(C)(O)c1coc(S(=O)(=O)NC(=O)Nc2c3c(cc4c2CCC4)CCC3)c1
inactive: Potency [1] | outcome [2] | Potency [3] | Potency [4] | Potency [5] | Potency [6] | Potency [7] | Potency [8]

CC(C)(C)C(O)/C=C/c1ccc2c(c1)OCO2 (configuration not stated)
inactive: Potency [1] | outcome [2] | Potency [3] | Potency [4] | Potency [5] | Potency [6] | Potency [7] | Potency [8]

CC1=CC[C@@H]2C[C@H]1C2(C)C
inactive: activation (H2AX phosphorylation) [1] 1.37% [at 31.6 µM] | activation [2] -1.3% [at 15.8 µM] | activity change, negative = cytotoxicity [3] 0.589% [at 31.6 µM] | activity change, negative = cytotoxicity [4] 0.892% [at 15.8 µM] | activity change, negative = cytotoxic [5] 2.23% [at 15.8 µM] | cytotoxicity [6] 0.458% [at 15.8 µM] | activity change, negative = cytotoxic [7] 1.07% [at 15.8 µM] | cytotoxicity increase [8] 2.52% [at 15.8 µM]

Cc1ccc(N(CCO)CCO)cc1
inactive: Potency [1] | outcome [2] | Potency [3] | Potency [4] | Potency [5] | Potency [6] | Potency [7] | Potency [8]

CCCCCCCC/C=C/C(=O)O
inactive: Potency [1] | outcome [2] | Potency [3] | Potency [4] | Potency [5] | Potency [6] | Potency [7] | Potency [8]

CCCCCCCCCCCCCCN(C)C
inactive: activation (H2AX phosphorylation) [1] 0.821% [at 31.6 µM] | activation [2] -0.0233% [at 15.8 µM] | activity change, negative = cytotoxicity [3] 0.248% [at 31.6 µM] | activity change, negative = cytotoxicity [4] 1.14% [at 15.8 µM] | activity change, negative = cytotoxic [5] -30.2% [at 15.8 µM] | cytotoxicity [6] -21.7% [at 15.8 µM] | activity change, negative = cytotoxic [7] 10.3% [at 15.8 µM] | cytotoxicity increase [8] -34.7% [at 15.8 µM]

BrC(Br)C(Br)Br
inactive: Potency [1] | outcome [2] | Potency [3] | Potency [4] | Potency [5] | Potency [6] | Potency [7] | Potency [8]

CC(C)(C(=O)c1cccnc1)c1cccnc1
inactive: Potency [1] | outcome [2] | Potency [3] | Potency [4] | Potency [5] | Potency [6] | Potency [7] | Potency [8]

CCOCCC(=O)OCC
inactive: Potency [1] | outcome [2] | Potency [3] | Potency [4] | Potency [5] | Potency [6] | Potency [7] | Potency [8]

CCCCCCOC(=O)CCCCC
inactive: Potency [1] | outcome [2] | Potency [3] | Potency [4] | Potency [5] | Potency [6] | Potency [7] | Potency [8]

CCCCOCCOC(=O)c1cccnc1
inactive: Potency [1] | outcome [2] | Potency [3] | Potency [4] | Potency [5] | Potency [6] | Potency [7] | Potency [8]

CC(C)N(C)C
inactive: Potency [1] | outcome [2] | Potency [3] | Potency [4] | Potency [5] | Potency [6] | Potency [7] | Potency [8]

CCCCCCCCCCCCCOC(=O)CCSCCC(=O)OCCCCCCCCCCCCC
inactive: activation (H2AX phosphorylation) [1] 0.898% [at 31.6 µM] | activation [2] 0.146% [at 15.8 µM] | activity change, negative = cytotoxicity [3] -1.78% [at 31.6 µM] | activity change, negative = cytotoxicity [4] -1.37% [at 15.8 µM] | activity change, negative = cytotoxic [5] -0.356% [at 15.8 µM] | cytotoxicity [6] 6.82% [at 15.8 µM] | activity change, negative = cytotoxic [7] 6.27% [at 15.8 µM] | cytotoxicity increase [8] 7.8% [at 15.8 µM]

CCc1ccc(C)cc1
inactive: Potency [1] | outcome [2] | Potency [3] | Potency [4] | Potency [5] | Potency [6] | Potency [7] | Potency [8]

CC1CCCO1 (configuration not stated)
inactive: Potency [1] | outcome [2] | Potency [3] | Potency [4] | Potency [5] | Potency [6] | Potency [7] | Potency [8]

O=CNNC=O
inactive: Potency [1] | outcome [2] | Potency [3] | Potency [4] | Potency [5] | Potency [6] | Potency [7] | Potency [8]

Cc1cccc2sc(N)nc12
inactive: Potency [1] | outcome [2] | Potency [3] | Potency [4] | Potency [5] | Potency [6] | Potency [7] | Potency [8]

CCC(=O)OCc1ccc(OC)cc1
inactive: Potency [1] | outcome [2] | Potency [3] | Potency [4] | Potency [5] | Potency [6] | Potency [7] | Potency [8]
